Reference: PubChem BioAssay (NCATS)
Where “and” joins values, the source holds several entries; their conditions need not be identical. Equal entries are not always repeated. Values without a mark were called inactive.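 The calls were made as follows: active = compounds whose dose series gives a full or clear partial fitted curve of increased nuclear translocation; inconclusive = weak partial curve or effect only at the top dose; inactive = no dose-dependent translocation response.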

Each compound was assayed against Glucocorticoid receptor (Homo sapiens) (UniProt P04150) (assay: GR-GFP Redistribution (AID 450)). Settings: U2OS GR-GFP nuclear translocation, laser cytometry, 2 h.
From the text: NIH Molecular Libraries Screening Centers Network [MLSCN]
NIH Chemical Genomics Center [NCGC]
The glucocorticoid receptor (GR) Redistribution assay (BioImage) enables the visualization of GR cytoplasmic to nuclear translocation by the use of a GR-GFP fusion. GR is normally cytosolic, however ligands such as dexamethasone, cause nuclear translocation where the protein binds to response elements and interacts with various co-factors to modulate transcription. Because both functional agonists and antagonists can induce nuclear translocation, this assay can detect ligands regardless of their effects on gene expression. GR-GFP expressing U20S cells were used here. Dexamethasone was the positive control for translocation and data normalization. Detection of nuclear translocation was performed in 1536-well plates using the Acumen laser scanning plate cytometer (TTP LabTech). Validation of this assay and a detailed protocol have been described.
NCGC Assay Protocol Summary:
GR-GFP U2OS cells were maintained in DMEM with Glutamax and high glucose, 1% v/v penicillin-streptomycin, and 0.5 mg/mL Geneticin. For cell culture, 10% […] fetal bovine serum (FBS) was used (Invitrogen #26140-079). For cell plating 10% dextran, charcoal-stripped FBS (Hyclone SH30068.03) was used. U2OS cells were trypsin treated, suspended in medium, and passed through a 40 um basket filter. The cells were seeded at 600 cells/5 uL/well into clear-bottom black sided 1536-well plates and incubated for approximately 20 hrs, 37degC, 5%, CO2 in a tissue culture incubator. Twenty-three nL of compound was delivered by pin tool and the plates were incubated as above for 2 hrs. The compounds were tested as a 7-point titration ranging from 46 uM to 0.6 nM. The cells were fixed using the Kalypsys Washer/Dispenser station. The fixing protocol involved aspiration of the cell media, addition of 6 uL/well of PBS, aspiration of PBS, addition of 5uL/well of 100% methanol, aspiration of methanol, and addition of 3 uL/well PBS with 1.5 uM propidium iodide (PI). The plates were read by the Acumen Explorer using a 1 x 8 um scan of the whole well area. PI fluorescence triggered the collection of PI and GFP signals. A nuclei population was defined by a 10 to 100 um width and depth filter that eliminated small and large fluorescent particles. Two subpopulations of nuclei were then defined by peak intensity of GFP fluorescence to obtain translocated and untranslocated objects. The number of translocated objects was used for data normalization.
Keywords: NIH Roadmap, MLSCN, MLI, MLSMR, sOGT, qHTS, NCGC
Potency is read from the fitted curve at half-maximal effect.

Sequence of Glucocorticoid receptor (Homo sapiens) (P04150 whole entry, looked up): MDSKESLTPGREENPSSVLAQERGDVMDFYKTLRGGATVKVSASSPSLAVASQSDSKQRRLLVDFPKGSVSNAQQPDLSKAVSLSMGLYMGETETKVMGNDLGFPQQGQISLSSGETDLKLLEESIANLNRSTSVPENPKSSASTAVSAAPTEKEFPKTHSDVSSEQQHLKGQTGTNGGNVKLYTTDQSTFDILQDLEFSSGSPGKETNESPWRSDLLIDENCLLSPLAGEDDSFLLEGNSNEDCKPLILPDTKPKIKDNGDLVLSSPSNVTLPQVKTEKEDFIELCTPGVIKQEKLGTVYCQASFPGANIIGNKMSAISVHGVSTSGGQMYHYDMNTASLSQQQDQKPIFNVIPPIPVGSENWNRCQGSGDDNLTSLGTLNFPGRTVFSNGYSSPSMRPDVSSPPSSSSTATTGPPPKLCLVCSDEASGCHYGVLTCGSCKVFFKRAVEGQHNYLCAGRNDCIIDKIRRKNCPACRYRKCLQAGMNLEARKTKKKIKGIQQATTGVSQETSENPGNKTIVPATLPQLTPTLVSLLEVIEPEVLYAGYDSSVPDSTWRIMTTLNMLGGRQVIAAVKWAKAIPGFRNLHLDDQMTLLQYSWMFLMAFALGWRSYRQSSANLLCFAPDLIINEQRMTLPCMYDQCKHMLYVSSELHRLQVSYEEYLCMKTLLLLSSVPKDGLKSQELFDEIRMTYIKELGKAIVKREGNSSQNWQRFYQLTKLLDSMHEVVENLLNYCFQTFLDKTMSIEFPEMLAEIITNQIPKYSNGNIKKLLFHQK

Row | SMILES | Potency
1 | NC[C@@H](CC(=O)O)c1ccc(Cl)cc1 | > 20.6 µM and > 46 µM
2 | C=CCN1C[C@H](C)N([C@H](c2ccc(C(=O)N(CC)CC)cc2)c2cccc(O)c2)C[C@H]1C | > 46 µM
3 | CCCN(CCC)[C@@H]1CCc2c(OC)cccc2[C@@H]1C | > 46 µM
4 | O=C1Nc2cc(Cl)c(Cl)cc2N2CCNC[C@H]12 | > 46 µM
5 | COc1ccc(-n2nc(C(F)(F)F)cc2-c2ccc(Cl)cc2)cc1 | > 46 µM
6 | N[C@@H](Cn1ccc(=O)n(Cc2ccc(C(=O)O)cc2)c1=O)C(=O)O | > 46 µM
7 | CC(=O)N1CC[N+](C)(C)CC1 | > 46 µM
8 | CC(C)(O)[C@@H]1[C@H]2OC(=O)[C@@H]1[C@]1(O)C[C@H]3O[C@]34C(=O)O[C@H]2[C@@]14C (tested in a mixture with another compound) | > 46 µM
9 | C/C(O)=C(/C#N)C(=O)Nc1cc(Br)ccc1Br | > 46 µM
10 | CCOC(=O)c1ncn2c1[C@H]1CCCN1C(=O)c1cc(OC)ccc1-2 | > 46 µM
11 | O=C(O)/C=C\CO | > 46 µM
12 | CC[N+](CC)(CCCNC1=CC(=O)C(NCCC[N+](CC)(CC)Cc2ccccc2)=CC1=O)Cc1ccccc1 | > 46 µM
13 | Cc1cccc([C@H](C)c2cnc[nH]2)c1C | > 46 µM
14 | C[C@H](N)Cc1c[nH]c2ccc(O)cc12 | > 46 µM
15 | CCOC(OCC)P(=O)(O)CCCN | > 46 µM
16 | C/C(=C\C=C/[C@@H](C)C(=O)O)[C@H]1CN[C@H](C(=O)O)[C@@H]1CC(=O)O | > 46 µM
17 | C(=C/c1ccccc1)/CN1CCN(CCOC(c2ccccc2)c2ccccc2)CC1 | > 46 µM
18 | N[C@@H](CCP(=O)(O)O)C(=O)O | > 46 µM
19 | CCN1C[C@]2(COC(=O)c3ccccc3N3C(=O)C[C@H](C)C3=O)CC[C@H](OC)[C@@]34[C@@H]5C[C@H]6[C@H](OC)[C@H]5[C@](O)(C[C@@H]6OC)[C@@](O)([C@@H](OC)[C@@H]23)[C@@H]14 | > 46 µM
20 | c1ccc2c(c1)OC[C@@H](C1=NCCN1)O2 | > 46 µM and > 20.6 µM

Row | SMILES | Potency
21 | CC(=O)C1=C(O)[C@@H]2[C@@H]3c4c[nH]c5cccc(c45)C[C@@H]3C(C)(C)N2C1=O | > 46 µM
22 | CC(=O)O[C@@H]1CN2CCC1CC2 | > 46 µM
23 | CCCN[C@@H]1CCc2c(OC)cccc2[C@@H]1C | > 46 µM
24 | O=C(O)[C@H]1[C@H]2CN[C@H](C(=O)O)[C@H]21 | > 46 µM
25 | COC(=O)CN1CN(c2ccccc2)C2(CCN(Cc3ccc4ccccc4c3)CC2)C1=O | > 46 µM
26 | CS(=O)(=O)Nc1ccc(Cc2noc(-c3ccc4[nH]cc(CCN)c4c3)n2)cc1 | > 46 µM
27 | S=C=Nc1cccc(C2(N3CCCCC3)CCCCC2)c1 | > 46 µM
28 | CC1=C(O)C(=O)[C@H]2O[C@@H]2C1=O | > 46 µM
29 | C[C@@]1(CO)[C@H](O)CC[C@@]2(C)[C@H]1CC[C@H]1C[C@@H]3C[C@@]12CC[C@]3(O)CO | > 20.6 µM
30 | CN1C(=O)CCS(=O)(=O)[C@H]1c1ccc(Cl)cc1 | > 46 µM
31 | Cc1ccc(C[N+](C)(C)C)o1 | > 46 µM
32 | Cc1c(C(=O)c2ccc3ccccc3c2)c2cccc3c2n1[C@H](CN1CCOCC1)CO3 | > 46 µM
33 | COc1cccc2c1cc([N+](=O)[O-])c1c(C(=O)O)cc3c(c12)OCO3 | > 46 µM
34 | CC[C@H](Oc1ccc(Cl)cc1)C(=O)OC1C[C@H]2CC[C@@H](C1)N2C (stereo not given in full) | > 46 µM
35 | CN1CC[C@@H]2CN3CCc4cccc(c43)[C@H]2C1 | > 46 µM
36 | O=C(O)Cc1cccnc1C(=O)O | > 46 µM
37 | N[C@H](C(=O)O)c1cc(=O)[nH]o1 | > 46 µM
38 | CN(C)[C@@H]1C(=O)C(C(N)=O)=C(O)[C@@]2(O)C(=O)C3=C(O)c4c(O)ccc(Cl)c4[C@@](C)(O)C3C[C@@H]12 (stereo not given in full) | > 20.6 µM
39 | O=C1C2CCN(CC2)C1(CO)CO | > 46 µM
40 | Oc1ccc2c3c1O[C@H]1c4[nH]c5ccccc5c4C[C@]4(O)[C@H](C2)N(CC2CC2)CC[C@@]314 | > 46 µM
